Test in all cases: NCI-60 one-dose screen, 48 h (100 = growth as untreated, 0 = no growth, -100 = all killed)
Experiment [1] concerns SK-MEL-2 melanoma. Conditions: 10 µM unless noted.
For experiment [2], the system named is EKVX NSCLC. Conditions: 10 µM unless noted.
Experiment [3] deals with SN12C renal. Conditions: 10 µM unless noted.
Experiment [4] concerns UO-31 renal. The settings on record: 10 µM unless noted.
The subject of experiment [5] is TK-10 renal. The settings on record: 10 µM unless noted.
In experiment [6] the test system is ACHN renal. The settings on record: 10 µM unless noted.
Experiment [7] relates to CAKI-1 renal. Conditions: 10 µM unless noted.
The subject of experiment [8] is A498 renal. The settings on record: 10 µM unless noted.
Experiment [9] deals with CCRF-CEM leukemia. The settings on record: 10 µM unless noted.
Experiment [10] deals with MOLT-4 leukemia. The settings on record: 10 µM unless noted.
Experiment [11] has as its system SR leukemia. The settings on record: 10 µM unless noted.
The test system of experiment [12] is RPMI-8226 leukemia. The settings on record: 10 µM unless noted.
The test system of experiment [13] is OVCAR-8 ovarian. Conditions: 10 µM unless noted.
The subject of experiment [14] is OVCAR-5 ovarian. Conditions: 10 µM unless noted.
Experiment [15] concerns OVCAR-4 ovarian. Conditions: 10 µM.
In experiment [16] the test system is SK-OV-3 ovarian. Conditions: 10 µM unless noted.
Experiment [17] concerns IGROV1 ovarian. Conditions: 10 µM unless noted.
Experiment [18] concerns OVCAR-3 ovarian. Conditions: 10 µM unless noted.
Experiment [19] concerns HS 578T breast. The settings on record: 10 µM unless noted.
The subject of experiment [20] is NCI/ADR-RES ovarian. The settings on record: 10 µM unless noted.

About 83,000 compounds went through this panel and 20% of them were active in at least one assay; those are over-represented in the sample as a whole.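 Percent growth is the endpoint: 0 to 100 indicates growth inhibition (40 means 60% inhibition), 0 means no net growth, and negative values indicate cell death.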 A number with no mark means an inactive call. The source made the active and inactive calls. The calls were made as follows: active = growth percent below 10; inactive = the rest.

In the case of `O=[N+]([O-])c1cc(CCl)ccc1OCCBr`, the growth is 106% in [1]; 104% in experiment [2]; 99.7% in [3]; 80.8% in [4]; 101% in experiment [5]; 107% in experiment [6]. Further, the growth was 92% in experiment [7]; 91.9% in experiment [8]; 86.6% in experiment [9]; 109% in experiment [10]; 102% in experiment [11]; 93.5% in experiment [12]. In addition, the growth in experiment [13] is 101%; in experiment [14], 108%; in [15] it was 97%; in [16] it was 102%; in [17], 107%; in experiment [18], 105%. Further, the growth in [19] was 108%; in experiment [20], 110%.
With `Oc1cc(Nc2ccnc3cc(Cl)ccc23)c2ncccc2c1`, the growth is 94.4% in experiment [1]; 98.5% in experiment [2]; 79.3% in experiment [3]; 44.4% in [4]; 109% in experiment [5]; 71.1% in [6]. In addition, the growth in experiment [7] is 86.2%; in experiment [8] it was 100%; in experiment [9], 67.9%; in [10], 68.9%; in [11], 37%; in experiment [12], 53.5%. For the same compound, the growth in [13] is 70.3%; in experiment [14] it was 104%; in experiment [15], 44.4%; in experiment [16], 85.4%; in experiment [17], 94.3%; in [18] it was 81%. The figures for the growth in experiment [19] and in [20] were 62.1% and 51.8%, respectively.
For `CCCOc1ccc(-c2nc(-c3ccc(N)cc3)cs2)cc1`, the growth in [1] is 107%; in experiment [2] it was 95.6%; in experiment [3] it was 95.2%; in experiment [4], 77.1%; in [5], 125%; in [6] it was 97.1%. The growth in experiment [7] is 79.3%; in experiment [8], 215%; in experiment [9] it was 85.6%; in experiment [10], 116%; in experiment [11], 73.9%; in experiment [12], 96.6%. The growth in [13] is 87%; in [14], 108%; in [15], 100%; in [16], 105%; in experiment [17], 94.8%; in [18], 145%. Moreover, the growth in experiment [19] is 130%; in experiment [20], 97.9%.
For `CS(=O)(=O)c1cccnn1`, the growth in experiment [1] was 98.8%; in [2], 76.9%; in [3], 89.1%; in experiment [4], 79.9%; in [5], 109%; in experiment [6], 97.7%. In addition, the growth in [7] was 73.6%; in experiment [8], 66.7%; in [9] it was 84.9%; in experiment [10], 132%; in [11], 167%; in [12], 97%. The growth in experiment [13] is 106%; in [14], 81.1%; in experiment [15] it was 80.9%; in [16], 116%; in experiment [17] it was 78%; in experiment [18], 103%. Further, the results for the growth in [19] and in [20] were 89.2% and 96%, respectively.
Turning to `Cc1ccc2c(c1)/C(=N\N=C/c1cn(C(C)C)c3ccccc13)C(=O)N2`, the growth was 81.2% in experiment [1]; 61.9% in [2]; 56.4% in experiment [3]; 57.8% in experiment [4]; 81.4% in experiment [5]; 55.4% in experiment [6]. The growth in experiment [7] is 64.4%; in [8], 86.1%; in [9], 6.69% (active); in [10], -10% (active); in experiment [11], -9.77% (active); in experiment [12] it was 0.866% (active). Besides, the growth in experiment [13] is 54.5%; in experiment [14] it was 70.2%; in experiment [15], 37.7%; in experiment [16], 89.2%; in experiment [17] it was 48.1%; in experiment [18], -2.36% (active). In addition, the growth in experiment [19] was 73.9%; in experiment [20], 79%.
`Cc1cccc(/C=C2\N=C(c3ccccc3)N(c3ccc(S(N)(=O)=O)cc3)C2=O)c1`: the growth in experiment [1] is 102%; in experiment [2], 92.1%; in experiment [3] it was 91.8%; in [4] it was 99.9%; in experiment [5], 98.5%; in experiment [6], 86.5%. Besides, the growth in experiment [7] was 86.2%; in [8] it was 101%; in experiment [9] it was 99.9%; in experiment [10], 90.3%; in [11] it was 69.6%; in [12] it was 99.3%. The growth is 73% in [13]; 99.1% in experiment [14]; 77.1% in experiment [15]; 98.8% in [16]; 96.2% in [17]; 102% in [18]. The growth in experiment [19] was 76.1%; in [20], 88.7%.
For the compound `O=C(O)c1cn(C2CC2)c2cc(N3CCN(Cc4c(O)ccc5ccccc45)CC3)c(F)cc2c1=O`, the growth in experiment [1] is 73.8%; in experiment [2], 60.4%; in experiment [3], 30.3%; in experiment [4], 40.1%; in experiment [5], 61.4%; in [6], 53.9%. The growth is 4.12% (active) in experiment [7]; -16.6% (active) in [8]; 67.7% in experiment [9]; 31.6% in [10]; 1.76% (active) in [11]; 73.5% in [12]. In addition, the growth in experiment [13] is 16.8%; in experiment [14], 40.8%; in experiment [15], 18.2%; in experiment [16] it was 48.4%; in [17], 32.1%; in experiment [18], -44.1% (active). Moreover, the growth was -6.63% (active) in experiment [19] and 45.4% in experiment [20].
`Cc1ccc(S(=O)(=O)n2cc(C(=O)C(=O)N3CCCCC3)c3ccccc32)cc1`: the growth in experiment [1] was 90.6%; in experiment [2], 74.8%; in experiment [3], 85.3%; in experiment [4], 53.6%; in experiment [5] it was 103%; in experiment [6] it was 65.6%. The growth in experiment [7] is 58.9%; in experiment [8], 90.8%; in [9], 74.9%; in experiment [10] it was 86.9%; in [11], 57.6%; in experiment [12], 45.9%. Further, the growth was 91.9% in experiment [13]; 76.3% in experiment [14]; 49.9% in experiment [15]; 92% in experiment [16]; 71.9% in experiment [17]; 77% in experiment [18].
